Screening data as filed in PubChem.
The list is not random: actives were taken first. Their share in the collection is about 7.8%.
Tau filament bind: qHTS Assay for Tau Filament Binding; Microtubule-associated protein tau (Homo sapiens), P10636; recombinant tau filaments, thioflavin S fluorescence, 15 h; filaments grown with octadecylsulfate alongside compound; Potency, µM (top dose mostly 57.1 µM), without a hit: at the highest dose activity change, negative = inhibition; hit rate 2% among 71,000; AID 596, 2007;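 also: % is scaled to controls: 0 for no effect and ±100 for the full control effect; actives lower thioflavin S fluorescence by blocking filaments or displacing dye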
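Read-out: ThS fluorescence, 450 nm excitation/510 nm emission; lower signal marks blocked filament formation or displaced dye. Tau at 1 uM with 30 uM ODS, 10 uM ThS, 5 mM DTT, 100 mM NaCl, 10 mM HEPES pH 7.4; 15 h, 37 C.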
FLuc inh: qHTS Assay for Inhibitors of Firefly Luciferase; purified firefly luciferase, luminescence, 8 min; hit rate 2.2% among 72,000; AID 411, 2009; Potency, µM (series often up to 57.1 µM), inactives show at the top dose activity change, negative = inhibition, hits mostly inhibitors; Luciferin 4-monooxygenase (Photinus pyralis), P08659; also: % is scaled to controls: 0 for no effect and ±100 for the full control effect; nearly all actives have a fitted effect of over 40% in size
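Compounds were tested as concentration series (qHTS) against purified P. pyralis luciferase with luciferin and 10 uM ATP in 50 mM imidazole pH 7.2, 50 mM KCl, 7 mM MgCl2, 0.01% Tween 20, 0.05% BSA. Luminescence was read after 8 min at ambient temperature.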
TSHR ag: qHTS Assay for Agonists of the Thyroid Stimulating Hormone Receptor; Potency, µM (top dose mostly 57.1 µM), for inactives: top-dose activation, actives largely listed as activators; AID 926, 2007; HEK293-CNG-TSHR cells (CNG channel as cAMP sensor), membrane potential dye, cAMP; hit rate 0.48% among 73,000; active = well fitted activation curve with a large enough effect in the main read-out, with a control signal flat, not every such curve was filed as active; inconclusive = small, poorly fitted or top-dose-only effect, or a change in a side signal; inactive = no such curve, though single readings can be large or run the other way; % of control where 0% means no effect;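 also: the control signal comes from parental cells without the receptor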
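cAMP rise detected as CNG-channel membrane depolarization by fluorescent dye (emission 590 nm), 30 min after compound, following 60 min dye loading containing 100 uM RO 20-1724 at room temperature. Cells: TSHR/CNG HEK 293, with parental CNG HEK 293 as control.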
15-hLO inh: qHTS Assay for Inhibitors of 15-hLO (15-human lipoxygenase); purified 15hLO-1, xylenol orange hydroperoxide absorbance; Potency, µM (highest dose often 57.1 µM), inactives show at the top dose activity change, negative = inhibition, usual class: inhibitors; hit rate 1.4% among 74,000; also: % is scaled to controls: 0 for no effect and ±100 for the full control effect; nearly all actives have a fitted effect of over 55% in size
Target sequence (P16050 whole entry, looked up): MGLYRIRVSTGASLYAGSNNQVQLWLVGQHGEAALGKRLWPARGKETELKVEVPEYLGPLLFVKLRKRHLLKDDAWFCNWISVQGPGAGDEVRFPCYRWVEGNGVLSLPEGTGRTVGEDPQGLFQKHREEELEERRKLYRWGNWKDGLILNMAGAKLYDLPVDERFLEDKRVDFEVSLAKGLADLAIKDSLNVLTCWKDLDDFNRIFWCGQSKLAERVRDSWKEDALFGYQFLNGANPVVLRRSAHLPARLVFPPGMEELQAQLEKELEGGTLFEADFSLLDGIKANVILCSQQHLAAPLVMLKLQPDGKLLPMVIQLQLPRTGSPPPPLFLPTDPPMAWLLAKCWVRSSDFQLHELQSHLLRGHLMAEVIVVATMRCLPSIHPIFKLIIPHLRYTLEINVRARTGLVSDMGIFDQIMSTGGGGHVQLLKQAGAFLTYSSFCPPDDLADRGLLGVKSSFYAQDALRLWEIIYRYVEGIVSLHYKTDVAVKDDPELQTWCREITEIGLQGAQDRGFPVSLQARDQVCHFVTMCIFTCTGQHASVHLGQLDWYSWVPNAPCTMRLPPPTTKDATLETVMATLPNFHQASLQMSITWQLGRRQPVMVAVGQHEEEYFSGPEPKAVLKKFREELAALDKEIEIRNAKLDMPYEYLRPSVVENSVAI
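40 nM 15hLO-1 + cpd, 15 min RT; start w/ 50 uM AA (final), 6 min RT; stop/detect w/ 200 uM XO + 300 uM Fe(II) in 50 mM H2SO4, 30 min; A573/A405. Buffer 25 mM Hepes pH 7.5, 0.01% Triton X-100. No-enzyme wells as negative control.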
Bst PK mod: Pyruvate Kinase; purified pyruvate kinase, luminescence ATP production; ribose 5-phosphate activator present at AC10; Potency, µM; hit rate 1.2% among 51,000; in the data active = potency below about 11 µM; inconclusive = mostly about 12 µM to 25 µM;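 the screen sought inhibitors and activators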;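 also: scaled between full activation by ribose 5 phosphate and full inhibition by luteolin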
HEK293 cAMP ctrl: qHTS Assay for Agonists of the Thyroid Stimulating Hormone Receptor: Activators of Intracellular cAMP Concentrations in Parental HEK 293 | parental HEK293 CNG cAMP sensor, membrane potential fluorescence | Potency, µM (doses to about 57.1 µM), for the others: top-dose activation, usual class: activators | hit rate 2.5% among 73,000; also: % of control where 0% means no effect; nearly all actives have a fitted effect of over 55% in size
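Parental HEK 293 cells stably expressing a modified CNG channel (no TSHR) report cAMP rise as membrane depolarization. Membrane potential dye with 100 uM RO 20-1724 was loaded for 60 min at room temperature, then compound added for 30 min; fluorescence read at 590 nm.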
* = called active by the depositor; i = inactive; ? = inconclusive; / = not tested or not shown; [ ] = remark or other dose. Unless noted, calls follow the shape of the dose curve; as a rule, active = well fitted curve in the direction sought with a large enough effect; inconclusive = small, poorly fitted or top-dose-only effect, or another doubt; inactive = no such curve, though single readings can be large; an effect the other way counts as inactive or inconclusive. Potency is read from the fitted curve at half-maximal effect.

SMILES	Tau filament bind	FLuc inh	TSHR ag	15-hLO inh	Bst PK mod	HEK293 cAMP ctrl
COC(=O)C1=C2N(Cc3ccccc3)C(C)=C(C(=O)OC)C(c3ccccc3)N2C(=O)[C@](O)(C(=O)OC)C1 (stereo partly drawn)	/	/	?	5.9%[11.4 µM]	/	?
O=C1CC(N2CCN(c3ccccc3Cl)CC2)C(=O)N1c1ccccc1 (stereo not drawn)	5.9%	1.4%	-3.1%	0.9%	>57	-0.1%
COc1ccccc1CNc1nc(-c2ccc(N(C)C)cc2)nc2ccccc12	i	-0.2%[2.29 µM]	-6.0%	20µM*	/	-27.0%
O=C(Nc1ccc2c(c1)OCO2)OCc1ccccc1	-4.7%	12.6µM*	?	-0.6%	/	?
O=C(Nc1nc2c(s1)CCCC2)c1cccs1	-1.3%	5.01µM*	-0.4%	-21.5%	9.71*	10.7%
O=C1CSC2=NCN(c3ccc4c(c3)OCO4)CN12	-13.6%[11.4 µM]	-5.0%	-4.2%[11.4 µM]	-19.2%[11.4 µM]	/	-8.9%[11.4 µM]
COC(=O)[C@@]1(Cc2ccc(F)cc2)[C@H]2c3cc(C(=O)N(C)C)n(Cc4cccc5ccccc45)c3C[C@H]2CN1C(=O)c1ccccc1	27.0%	/	?	/	/	15.8µM*
COc1ccc(-c2nc3cnc(N4CCNCC4)nc3n(C3CC3)c2=O)cc1	77.2%	-1.2%[11.4 µM]	?	-0.8%	/	?
COc1ccc(-c2noc(CSc3nc4ccccc4c(=O)n3-c3ccccc3)n2)cc1OC	193.4%	1.1%	25.6%	-5.3%	>57	18.5%
O=C(Nc1cccc2c1CCCC2)c1ccc(Br)o1	37.6%	0.3%	?	-9.6%	/	25.1µM*
COc1ccc(C[C@H](O)CN2CCOCC2)cc1	0.2%[11.4 µM]	2.5%[11.4 µM]	6.2%[11.4 µM]	4.8%[11.4 µM]	/	7.7%[11.4 µM]
Cc1cc2nc3[nH]c4c(Cl)cc(Cl)cc4c3nc2cc1C	-5.6%[11.4 µM]	0.6%[11.4 µM]	-1.3%[11.4 µM]	-6.6%[11.4 µM]	/	2.3%[11.4 µM]
O=C(Nc1ccc2c(c1)OCCO2)c1ccco1	1.0%	10µM*	4.7%	4.7%	/	-2.2%
CC(C)Cn1cnc2c(c1=O)c1nc3ccccc3nc1n2Cc1ccc2c(c1)OCO2	/	2.1%[25.5 µM]	/	/	>25.6	/
N#Cc1nc(COc2ccc(Br)cc2)oc1N1CCCCCC1	7.3%	-2.4%	?	-25.0%	/	25.1µM*
O=C(Oc1ccccc1)c1ccc(-n2cnnn2)cc1	3.4%	2.2%	-1.2%	5.8%	>57	-6.5%
CCOC(=O)C1=C(N)Oc2c(oc(CO)cc2=O)C1c1c(F)cccc1Cl (stereo not drawn)	11.1%	-0.7%	?	-10.7%	>57	?
O=C(c1cn(-c2ccccc2)nc1-c1ccc(Cl)s1)N1CCOCC1	3.8%	-14.8%	25.1µM*	0.0%	/	-4.4%
CC1(C(=O)NCC2CC2)C=CC2(CCCCC2)N1C(=O)c1ccccc1 (stereo not drawn)	0.5%	/	?	0.4%	/	10µM*
CCNc1nc(NC(C)C)nc(N(C#N)CCOc2ccc(Cl)cc2Cl)n1	?	-7.7%	?	-27.4%	>57	31.6µM*
Cc1cc(C)nc(N2CCN(c3nnnn3-c3ccccc3)CC2)n1	4.4%	3.2%	?	12.6%	>57	?
CC(C)(C)n1ncc2c(=O)n(Cc3c(F)cccc3Cl)cnc21	20.9%	-23.0%	?	-7.0%	9.95*	?
CC(C)Oc1ccc(C(=O)Nc2ccc(N3CCCC3)cc2)cc1	2µM*	-13.3%	-23.1%[11.4 µM]	1.26µM*	/	-9.8%[11.4 µM]
O=C(NCc1ccco1)c1cc2nc(C3CC3)cc(C(F)(F)F)n2n1	-7.9%	-0.1%	-3.3%	0.9%	>57	2.3%
Cc1ccc(N=Cc2nc(-c3ccco3)oc2O)cc1	4.3%	15.8µM*	-22.5%	-28.9%	?	-20.0%
CN(C)C(=O)c1ccc(-c2cncnc2NCc2cccnc2)cc1	-7.0%	-1.6%[2.29 µM]	?	17.9%	/	?
CCSc1nnc(NC(=O)c2ccc(C)o2)s1	5.7%	-0.8%	-0.7%	-0.2%	>57	6.9%
